Measurements taken from PubChem BioAssay.
Unmarked numbers belong to inactive results. The rule behind the calls is not given here.

target: Pantothenate synthetase (Mycobacterium tuberculosis (strain ATCC 25618 / H37Rv)) (UniProt P9WIL5); assay: Recombinant Mtb pantothenate synthetase (PanC) inhibitors, coupled enzyme, confirmatory (AID 375); conditions: coupled enzyme assay; at 10 µM, hits give high values;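 note: 0% = full reaction with vehicle and 100% = no enzyme background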
Sequence (P9WIL5 whole entry, looked up): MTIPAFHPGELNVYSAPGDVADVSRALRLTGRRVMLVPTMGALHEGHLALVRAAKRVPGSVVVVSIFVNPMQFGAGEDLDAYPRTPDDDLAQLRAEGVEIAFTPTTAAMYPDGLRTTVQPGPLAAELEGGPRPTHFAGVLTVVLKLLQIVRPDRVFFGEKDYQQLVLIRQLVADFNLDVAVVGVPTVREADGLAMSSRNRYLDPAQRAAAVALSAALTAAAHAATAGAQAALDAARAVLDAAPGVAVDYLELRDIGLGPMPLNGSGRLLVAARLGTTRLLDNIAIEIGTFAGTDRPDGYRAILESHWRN

Structure (SMILES) | inhibition
COc1ccccc1NC(=O)c1ccc(COc2ccccc2OC)o1 | 0%
CCCCCCOC(=O)C(C#N)c1nc2ccccc2nc1N1CCCCC1 (stereo not given) | 0%
COC(=O)CSc1nnc(-c2ccncc2)o1 | 0%
CC(=O)Oc1cccc(/C=c2\sc3nc(-c4ccco4)nn3c2=O)c1 | 8%
Cc1oc(-c2ccccc2F)nc1CS(=O)(=O)CC(=O)N1CCCCCC1 | 1%
CCOC(=O)C1=C(NC#N)OC(C)=C(C)C1c1ccc(O)cc1 (stereo not given) | 0%
O=C(OCC#CCSc1nc2ccccc2s1)c1ccco1 | 3%
COCCNC(=O)CN1C(=O)CSc2ncccc21 | 0%
COc1ccc2[nH]c(=O)c(CN(Cc3cccs3)S(=O)(=O)c3cccc4nsnc34)cc2c1 | 0%
COc1cccc(CN(C(=O)c2cc3ccccc3oc2=O)C2CC2)c1 | 8%
COc1cccc(N2C(=O)C(O)=C(C(C)=O)C2c2ccc(OC)c(OC)c2)c1 (stereo not given) | 0%
O=C1c2ccccc2C(=O)N1Cc1nc2ccccc2c(=O)n1CCN1CCOCC1 | 1%
CC1=C(C(N)=O)C(c2ccc(Cl)cc2Cl)n2ncnc2N1 (stereo not given) | 0%
Cc1ccc(-n2nc(C)c3cc(C(=O)O)sc32)cc1 | 0%
CCOC(=O)N1CCN(C(=O)CN(C2CCCCC2)S(=O)(=O)c2ccc(F)cc2)CC1 | 0%
N#Cc1ccccc1NC(=O)CSc1nnc(-c2ccccc2)n1-c1ccccc1 | 0%
CN1CCN(CC(=O)N2c3ccccc3C(C)(c3ccccc3)CC2(C)C)CC1 (stereo not given) | 0%
Cc1cccc(-n2c(N)c(C(=O)N3CCN(C)CC3)sc2=S)c1 | 1%
CCOCC(=O)Nc1nc2c(s1)C(=O)CC(C)(C)C2 | 5%
Nc1ccc(-c2ccc(N)cc2C(F)(F)F)c(C(F)(F)F)c1 | 0%

Structure (SMILES) | inhibition
CC(C)(C)NCC(O)c1cc(O)cc(O)c1 (stereo not given) | 0%
CSc1nc(C)cc(OCC(=O)N2CCOCC2)n1 | 0%
Cc1cccc(N2CCN(C(=O)Cn3nc(Cc4ccncc4)c4ccccc4c3=O)CC2)c1C | 4%
Cc1ccc(N=Cc2ccc(O)cc2O)cc1F | 0%
COc1ccc(-c2nc3c(c(=O)n(C)c(=O)n3C)n2CC2CC(c3ccccc3)=NO2)cc1OC (stereo not given) | 1%
CCOC(=O)N1CCC(NC(=O)Cc2ccc(-n3c(=O)[nH]c4ccccc4c3=O)cc2)CC1 | 3%
CCN(CC)C(=O)Oc1ccccc1NC(C)=O | 1%
COC(=O)CSc1nnc(-c2cccs2)n1-c1ccc(Cl)cc1 | 4%
COc1ccc(S(=O)(=O)Nc2cccc(C)n2)c2ccccc12 | 2%
CCOC(=O)CSc1nc2c(c(-c3ccc(C)o3)c1C#N)CCCC2 | 0%
O=S(=O)(Nc1ccc(Cc2ccncc2)cc1)N1CCCC1 | 0%
O=c1c[n+]([O-])c2ccccc2n1OCc1c(F)cccc1F | 4%
O=C(Cn1nc(C(F)(F)F)c2c1CCCC2)NCCN1CCOCC1 | 5%
CC(C)c1ncc(C(O)c2cccc3ccccc23)n1C (stereo not given) | 0%
CC[C@]1(O)CC2CN(CCc3c([nH]c4ccccc34)[C@@](C(=O)OC)(c3cc4c(cc3OC)N(C=O)[C@H]3[C@@](O)(C(=O)OC)[C@H](OC(C)=O)[C@]5(CC)C=CCN6CC[C@]43[C@@H]65)C2)C1 (stereo not given in full) | 1%
CCOC(=O)c1sc2cccc(F)c2c1N | 13%
CC(=O)c1cn(CC(=O)NCc2ccc3c(c2)OCO3)c2ccccc12 | 0%
Cc1ccc(N2CCN(C(=O)c3ccccc3Br)CC2)c(C)c1 | 6%
CCOc1ccc(N(C(C)=O)C2C=CS(=O)(=O)C2)cc1 (stereo not given) | 0%
CC(=O)Nc1ccc(N2CCN(Cc3ccccc3F)CC2)cc1 | 0%
